The full ranking holds about 81,000 sequences; the median of “one-hybrid fitness for binding parS DNA” is about -0.17, and the highest 2% start at about 0.51. The full list was thinned out, with the highest values kept by preference.
B1: Caulobacter ParB omega fusion; a variant is named by its letters at X, in order, B8GW30 (parent)
chain: MESVVVGEPGMSEGRRGLGRGLSALLGEVDAAPAQAPGEQLGGSREAPIEILQRNPDQPRRTFREEDLEDLSNSIREKGVLQPILVRPSPDTAGEYQIVAGERAWRAAQRAGLKTVPIMVRELDDLAVLEIGIIENVQRADLNVLEEALSYKVLMEKFERTQENIAQTIGKSXSHVANXMRLLXLPDEVQSYLVSGELTAXHARAIAAAADPVALAKQIIEGGLSVRETEALARKAPNLSAGKSKGGRPPRVKDTDTQALESDLSSVLGLDVSIDHRGSTGTLTITYATLEQLDDLCNRLTRGI

Variants of: B1
Assay: one-hybrid fitness for binding parS DNA (scaled: cognate 1, non-cognate 0); higher = stronger binding
Conditions: with parS DNA site
How it was run: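 Values were rescaled so that cognate is 1 and non-cognate is 0. Each is a fitness, the log change in a variant's read ratio to wild type from Illumina reads of plasmids before and after selection, with three replicate libraries pooled and variants under 10 reads dropped. Selection of the Caulobacter ParB libraries, four specificity codons randomised, used E. coli USO with a HIS3 reporter, site 19 bp from the promoter, on M9-minus-histidine with 0.1 mM IPTG and 5 mM 3-AT for 48 hours at 37°C.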

Variant | one-hybrid fitness for binding parS DNA
VHRF | ≤ 0.2
NYLC | ≤ 0.2
ALEW | ≤ 0.2
NIYW | ≤ 0.2
RRYY | 0.28
RCNY | 0.482
RCQY | 0.493
RRNY | 0.727
RRDY | 0.289
RRFY | 0.274
RAYY | 0.501
RPQY | ≤ 0.2
RMQY | 0.546
RARY | 0.552
RADY | 0.389
RRRY | 0.812
AECV | ≤ 0.2
GPSG | ≤ 0.2
TNDG | ≤ 0.2
LTTC | ≤ 0.2
SCLR | ≤ 0.2
VNDE | ≤ 0.2
FAPS | ≤ 0.2
LNVW | ≤ 0.2

Variant | one-hybrid fitness for binding parS DNA
RNEL | ≤ 0.2
RLRY | 0.645
RFRY | 0.533
RFDY | 0.443
RPGY | ≤ 0.2
RLDY | 0.451
RFYY | 0.383
RTGY | 0.593
RSGY | 0.482
RSYY | 0.457
RSRY | 0.55
RSDY | 0.352
RLYY | 0.497
RRGE | ≤ 0.2
LRQS | ≤ 0.2
LLPK | ≤ 0.2
ALSN | ≤ 0.2
RTYY | 0.49
RCYY | 0.472
RIRY | 0.617
RMIY | 0.467
RTRY | 0.828
RPRY | ≤ 0.2
RCRY | 0.695

Variant | one-hybrid fitness for binding parS DNA
RIAY | 0.484
RTLY | 0.495
RIYY | 0.475
RMYY | 0.483
RMRY | 0.777
EDER | ≤ 0.2
KRAT | ≤ 0.2
DYVS | ≤ 0.2
MMHG | ≤ 0.2
SFLE | ≤ 0.2
PRQV | ≤ 0.2
RTDY | 0.437
RSNY | 0.496
RTNY | 0.659
DVRM | ≤ 0.2
RAWC | 0.927
RAWF | 0.245
RARR | ≤ 0.2
RACC | 0.962
RAWQ | ≤ 0.2
RARK | ≤ 0.2
RAHY | 0.472
RACK | ≤ 0.2
RARC | 0.921

Variant | one-hybrid fitness for binding parS DNA
RACR | ≤ 0.2
RAHQ | ≤ 0.2
RAHC | 0.983
CWYT | ≤ 0.2
HLQT | ≤ 0.2
YDQM | ≤ 0.2
VCTK | ≤ 0.2
QSGL | ≤ 0.2
IVAE | ≤ 0.2
SVEV | ≤ 0.2
VAFA | ≤ 0.2
TVDW | ≤ 0.2
EQMM | ≤ 0.2
RASP | ≤ 0.2
RAYC | 0.99
RAYK | ≤ 0.2
RAYF | 0.264
RASD | ≤ 0.2
RAQC | 0.987
RAQH | 0.211
RALM | 0.34
RALC | 0.968
RALR | ≤ 0.2
RAQP | ≤ 0.2

Variant | one-hybrid fitness for binding parS DNA
RASC | 0.973
WCQR | ≤ 0.2
CHEL | ≤ 0.2
DWAG | ≤ 0.2
PWPN | ≤ 0.2
IYAV | ≤ 0.2
YPAT | ≤ 0.2
WGPT | ≤ 0.2
KAKV | ≤ 0.2
PNIE | ≤ 0.2
TVLI | ≤ 0.2
CNIV | ≤ 0.2
KLAN | ≤ 0.2
DLHL | ≤ 0.2
LCNK | ≤ 0.2
PFMG | ≤ 0.2
SAPW | ≤ 0.2
DGTW | ≤ 0.2
RKMF | ≤ 0.2
RKMY | 0.386
RTMT | 0.935
RTMQ | 0.208
RRMQ | ≤ 0.2
RSMT | 0.813

Variant | one-hybrid fitness for binding parS DNA
RRMF | ≤ 0.2
RDMT | ≤ 0.2
RGMT | 0.457
RTMF | 0.245
RKMT | 0.824
RRMT | 0.6
AQDS | ≤ 0.2
QQQY | ≤ 0.2
PPNS | ≤ 0.2
GHCG | ≤ 0.2
VYPW | ≤ 0.2
TWKG | ≤ 0.2
RLMK | ≤ 0.2
RPMT | ≤ 0.2
REMT | ≤ 0.2
RIMK | ≤ 0.2
RLMQ | ≤ 0.2
RCMT | 0.921
RIMF | 0.247
RFMT | 0.754
RLMT | 0.955
RFMF | 0.245
DFMT | ≤ 0.2
RIMT | 0.878

Variant | one-hybrid fitness for binding parS DNA
FHRK | ≤ 0.2
ACEY | ≤ 0.2
KYCS | ≤ 0.2
TTLF | ≤ 0.2
SFCW | ≤ 0.2
HHQT | ≤ 0.2
SRMA | ≤ 0.2
QDSQ | ≤ 0.2
KLPC | ≤ 0.2
IKAG | ≤ 0.2
HGIV | ≤ 0.2
RAMP | ≤ 0.2
RHMT | 0.87
RMMF | 0.247
RAMN | 0.41
RHML | ≤ 0.2
RMMK | ≤ 0.2
RMMT | 0.874
RHMR | ≤ 0.2
RAMT | 0.878
MMTS | ≤ 0.2
SEPR | ≤ 0.2
ENLY | ≤ 0.2
PAVK | ≤ 0.2

Variant | one-hybrid fitness for binding parS DNA
IFRK | ≤ 0.2
PDML | ≤ 0.2
THSD | ≤ 0.2
RTQC | 0.974
RTDQ | ≤ 0.2
RTWC | 0.985
RTDC | 0.887
RTWR | 0.207
RTQP | ≤ 0.2
RTWM | 0.381
RTCC | 0.959
RTCD | ≤ 0.2
RTQN | 0.442
RTDK | ≤ 0.2
RTCN | 0.451
QNHE | ≤ 0.2
TINS | ≤ 0.2
DDHK | ≤ 0.2
RPGE | ≤ 0.2
IIHE | ≤ 0.2
QARI | ≤ 0.2
RTNM | 0.301
RTGK | ≤ 0.2
RTHF | 0.277

Variant | one-hybrid fitness for binding parS DNA
RTNC | 0.914
RTRR | ≤ 0.2
RTRC | 0.826
RTGQ | ≤ 0.2
RTHR | ≤ 0.2
RTHC | 0.978
RTNP | ≤ 0.2
NTRC | ≤ 0.2
RTGC | 0.955
TEQT | ≤ 0.2
PSDC | ≤ 0.2
TTIK | ≤ 0.2
QTTK | ≤ 0.2
EMYT | ≤ 0.2
YMPG | ≤ 0.2
QGVI | ≤ 0.2
THDM | ≤ 0.2
QTRR | ≤ 0.2
WHQG | ≤ 0.2
HQDG | ≤ 0.2
SMLR | ≤ 0.2
LTRA | ≤ 0.2
KPYW | ≤ 0.2
DMSV | ≤ 0.2

Variant | one-hybrid fitness for binding parS DNA
RTSH | ≤ 0.2
RTSP | ≤ 0.2
RTYN | 0.424
RTSC | 0.969
RTYC | 0.982
RTYH | 0.266
RTLP | ≤ 0.2
RTLC | 0.982
RTLH | 0.232
CTCV | ≤ 0.2
NAVT | ≤ 0.2
MEVR | ≤ 0.2
QGIP | ≤ 0.2
IPHS | ≤ 0.2
RCLH | 0.258
RSLN | 0.443
RPLS | ≤ 0.2
RSLS | 1.01
RCLS | 1.04
RSLD | ≤ 0.2
TPGP | ≤ 0.2
ASSQ | ≤ 0.2
LTSY | ≤ 0.2
PADA | ≤ 0.2

Variant | one-hybrid fitness for binding parS DNA
RMKH | 0.24
RMVS | 1.04
RMKS | 0.832
RMVN | 0.422
RMVD | ≤ 0.2
RMKN | 0.432
LRAY | ≤ 0.2
TDIK | ≤ 0.2
RAKF | 0.385
WVHG | ≤ 0.2
RCEL | ≤ 0.2
THTA | ≤ 0.2
PWVT | ≤ 0.2
RVMF | 0.243
RVMG | 0.971
RVMT | 0.885
RVMP | ≤ 0.2
RVMC | 0.95
RVMD | ≤ 0.2
RVMY | 0.455
RVMH | ≤ 0.2
RVML | ≤ 0.2
RVMM | 0.287
RVMN | 0.388

Variant | one-hybrid fitness for binding parS DNA
RVMS | 0.997
KMVW | ≤ 0.2
WMRR | ≤ 0.2
ALEF | ≤ 0.2
ADCS | ≤ 0.2
VPDS | ≤ 0.2
AAKA | ≤ 0.2
RAKA | 0.737
RAVA | 0.542
VWKI | ≤ 0.2
LDDF | ≤ 0.2
NYSA | ≤ 0.2
EYSA | ≤ 0.2
DYKA | ≤ 0.2
RYKA | 0.793
RYWA | 0.554
RYVA | 0.508
NYLA | ≤ 0.2
RYSA | 0.535
RYLA | 0.608
LTIQ | ≤ 0.2
LMSQ | ≤ 0.2
GCEC | ≤ 0.2
QYSE | ≤ 0.2

Variant | one-hybrid fitness for binding parS DNA
MSRC | ≤ 0.2
RYGA | 0.539
SYQA | ≤ 0.2
PYQA | ≤ 0.2
NYRA | ≤ 0.2
AYGA | ≤ 0.2
RYRA | 0.727
RYIA | 0.496
SYGA | ≤ 0.2
RYQA | 0.562
RYHA | 0.545
KHQR | ≤ 0.2
QHCK | ≤ 0.2
PRPC | ≤ 0.2
YWNN | ≤ 0.2
YYMS | ≤ 0.2
ILCT | ≤ 0.2
TTSA | ≤ 0.2

Source: a collection of fitness landscapes (doi:10.1016/j.celrep.2020.107928)
